Hit rate of the full screen: of about 69,000 compounds, about 8,600 (12%) showed an effect of 50% or more. The sample holds strong results, similar compounds and a random draw of the others, so the mix is not that of the screen.

This assay relates to Plasmodium berghei. The assay can be described thus: Screen against P. berghei liver stage (PbLuc), transformed with Luciferase, at 10uM. It counts as functional, HepG2. Particulars: tested at 10 uM.
Take `CC(=O)NC1CCN(c2nc(N(C)C)nc3c2CCCC3)CC1`: the INHIBITION is reported as 46.6%. In the case of `Cc1cnc(CN(C)C2CCN(CC(=O)Nc3nccs3)C2)o1` (stereo unspecified), the INHIBITION is on record as 9.14%.

For `Cn1ccnc1C(=O)NC[C@H]1OC[C@@H]2CCN(S(C)(=O)=O)C[C@@H]21`, the INHIBITION was found to be 52.1%. To `NC(=O)CN1C[C@@H](c2ccccc2F)[C@@]2(CCCCC(=O)N2)C1` belongs 21.95%; to `Cc1cnn(CC(C)Nc2cnc3ccccc3n2)c1` (stereo unspecified), -26.8%; to `CC(C)(C)c1n[nH]c(C2CN(CCc3cccs3)CCO2)n1` (stereo unspecified), 37.3%. `Cc1ccc(C(CNCc2nccn2C)N2CCOCC2)s1` (stereo unspecified): the INHIBITION came to 47.4%. Turning to `CN(Cc1ccc(F)c(F)c1)Cc1cc2c(cc1Br)OCCO2`, the INHIBITION worked out at -30%. To `C[C@H](NC(=O)c1cccc(CCC(C)(C)O)c1)C(N)=O` belongs 10.3%.

In the case of `COc1ccccc1CC(C)(C)C(=O)NCC(=O)Nc1cccnc1`, the INHIBITION is given as 56.6%. Turning to `CCC1c2cccn2CCN1C(=O)c1cc(OC)nc(OC)n1` (stereo unspecified), the INHIBITION is 19.7%. Take `COc1ccc(OC)c(-n2nnnc2SCC2CCCCO2)c1` (stereo unspecified): the INHIBITION is given as 20.9%. To `O=C(N1CCOCC1)[C@@]12CCO[C@@H]1CCN(Cc1ccncc1)C2` belongs 83.2%; to `Fc1ccc2[nH]c(C3CCCN3Cc3c[nH]cn3)nc2c1` (stereo unspecified), 42.6%. To `CC(C)(C)n1cc(C(=O)N2CCN(Cc3ccccc3F)CC2)cn1` belongs 71.4%; to `O=C1CCN(CCS(=O)(=O)c2ccc(Cl)cc2)CCN1`, 7.43%. To `CN(C)C(=O)N1Cc2ccccc2C2(CCNCC2)C1` belongs 12.4%; to `O=C(Cc1ccccc1F)N1CCC[C@@H]1Cn1c(=O)oc2ccccc21`, -12%; to `CCOCC(O)CN1CCN(C(=O)C2CCC2)CC1` (stereo unspecified), -14.6%. In the case of `Cc1ccc2c(n1)N(Cc1cccnc1)CCN(C1CCOCC1)C2`, the INHIBITION was 64.9%. Take `CS(=O)(=O)CCNC(=O)N1CC2(CCCC2)c2ccccc21`: the INHIBITION worked out at -8.91%.

In the case of `Cc1cccc(CC2CCCN(C(=O)C3CCOCC3)C2)n1` (stereo unspecified), the INHIBITION was determined as 30.4%. For the compound `O=C(CN1CCN(C(=O)c2ccccc2)CC1)Nc1ccc(Br)cn1`, the INHIBITION was found to be 47.3%.

Turning to `CCC1(CO)CCCN(C(=O)c2cc(COc3ccccc3F)[nH]n2)C1` (stereo unspecified), the INHIBITION is on record as -39.3%. To `Cc1c(C(C)NC2CCOCC2)cnn1-c1ccc(F)cc1F` (stereo unspecified) belongs 22.3%; to `O=C(NC1CC1)c1cccc(Oc2ccc3nncn3n2)c1`, -34.4%. `O=C1CNc2ncnc(N3CCN(Cc4cccc(F)c4)CC3)c2N1`: the INHIBITION amounted to 55.7%. To `O=C(CN1CCOc2ccccc2C1)NCc1cc2n(n1)CCNC2` belongs 21.7%. With `C(=C\c1ccc(CN2CCCC2)cn1)/c1ccccc1`, the INHIBITION was 84.2%.

As to `CN(C)CC(=O)N1CCO[C@@H]2CC(COCc3ccncc3)C[C@H]21` (stereo partly specified), the INHIBITION is recorded as 11.3%.

For `CNC(=O)[C@@H](CC(C)C)N1CCC[C@H]1C(=O)N(C)Cc1cccnc1`, the INHIBITION was found to be 45.1%.

Turning to `O=C([C@@H]1C[C@@H]2CCN(CCc3ccccc3)C[C@H]2O1)N1CCCC1`, the INHIBITION is on record as 50%. Turning to `CNc1c(NCc2ccco2)c(=O)c1=O`, the INHIBITION is 33.5%. On to `CCc1csc(C2CCCN(C(=O)c3ccco3)C2)n1` (stereo unspecified), for which the INHIBITION is on record as 19.6%.

Regarding `Cn1ncc2c1C(COCC1CC1)CN(c1ncc(F)cn1)C2` (stereo unspecified), the INHIBITION is 7.67%. The same measure for `CC(C)c1nc2n(n1)CC(NCc1nnc(C(C)C)o1)CC2` (stereo unspecified): 18.9%. To `COC(=O)c1cccn1C1CCN(Cc2cccc(C(N)=O)c2)CC1` belongs 45.1%; to `CCCC(NC(=O)c1cc(C)ccc1C)c1nnn[nH]1` (stereo unspecified), 16.6%. Regarding `O=C1CC2(CCSC2)C(=O)N1Cc1ncc(-c2cccc(F)c2)o1` (stereo unspecified), the INHIBITION came to -26.8%. To `Cc1nc2n(n1)CC(NCc1cc(Cl)c3c(c1)OCCO3)CC2` (stereo unspecified) belongs 13.6%; to `Cc1ccc(NC2CCN(C(=O)COCC(F)(F)F)CC2)nn1`, 53%; to `COc1ccccc1C1SCC(=O)Nc2c1c(=O)[nH]n2C1CCCCC1` (stereo unspecified), -2.39%. On to `CCOc1ccc(Cl)c(C(=O)NCCC(=O)Nc2ccncc2)n1`, for which the INHIBITION is reported as -0.44%. The same measure for `OC(CNCc1nnc2ccccn12)c1ccc2c(c1)OCO2` (stereo unspecified): -10.8%; for `CC(=O)NCc1nnc2n1CCN(Cc1cccs1)C2`: 76.2%. As for `COc1cc(C)nc(N2CCN(C(=O)COC3CCCC3)CC2)n1`, the INHIBITION is reported as 26.36%.

Take `CCCn1nc(C)c(CNS(=O)(=O)NCc2ccccc2)c1C`: the INHIBITION is on record as -8.66%. Turning to `OCC1CCCN(Cc2c(C3CCCC3)[nH]c3ncccc23)C1` (stereo unspecified), the INHIBITION worked out at 69.3%. As for `Cc1csc(CNC(=O)N2CCCC(c3nncn3C)C2)n1` (stereo unspecified), the INHIBITION was determined as -23.9%.

For the compound `Cc1nnc2n1CCN(C(=O)c1cc(Br)c(Cl)[nH]1)C2`, the INHIBITION is reported as 18.85%. For the compound `O=C(c1ccccc1)N1CCCN(C(=O)c2ncncc2Cl)CC1`, the INHIBITION came out at 74%.

`CCCc1nc(N2CCCC(CCOC)C2)c2cnn(C)c2n1` (stereo unspecified): the INHIBITION was 40.6%. Consider `c1ccc(CCN2CCN(c3ncnc4[nH]ccc34)CC2)cc1`, for which the INHIBITION is recorded as 33%. The same measure for `COCCNC(=O)c1cc(C(C)C)nc(N2CCCCC2)n1`: 52.4%; for `Cc1cc(NC(=O)NCC(CC(C)C)N2CCOCC2)n(C)n1` (stereo unspecified): -0.113%; for `CC(C)C(C)NC(=O)c1ncn2c1CN(C)S(=O)(=O)c1ccccc1-2` (stereo unspecified): 8.03%. The same measure for `Cc1noc(C(C)C)c1C(=O)NCCCN1CCNCC1`: -18%; for `Cc1nnc2n1CCN(C(=O)c1ccnc(N(C)C)c1)C2`: 21.6%. To `O=C(Nc1cc(F)ccc1OCC1CCCO1)N1CCSCC1` (stereo unspecified) belongs 41.2%. Turning to `O=C(CO[C@@H]1CC[C@H]2[C@H]1OCCN2c1ncccn1)N1CCCC1`, the INHIBITION is listed as 24.6%. For `CC(C)(C)c1n[nH]c(C2CN(C(=O)C3=COCCC3)CCO2)n1` (stereo unspecified), the INHIBITION is 40.2%. To `Cc1nc(Nc2ccccn2)cc(C2CCCN2C2CCOCC2)n1` (stereo unspecified) belongs 20.8%; to `O=C1CCc2cc(-c3csc(CCN4CCOC4=O)n3)ccc2N1`, -26.6%. `Cc1noc(C)c1S(=O)(=O)N1CCc2nc(C3CCNCC3)ncc2C1`: the INHIBITION is 34%. Turning to `CC(C)CCN1CCNC(=O)C1CC(=O)NCCc1cc(O)ncn1` (stereo unspecified), the INHIBITION is listed as 12.8%. On to `COc1ccc(CN2CCNC(=O)CC2)cc1SC(F)(F)F`, for which the INHIBITION stood at 25.3%. As for `CNC(=O)COC1COC2(CCN(Cc3ccncc3F)CC2)C1` (stereo unspecified), the INHIBITION is recorded as 59.3%. The same measure for `COCCO[C@H]1CCN(C(=O)c2ccoc2C)[C@H]1Cc1cnn(C)c1`: 14.1%; for `NC(=O)C1CCCN1Cc1cccc(NC(=O)c2cccs2)c1` (stereo unspecified): -8.22%. Regarding `Cc1cn2cc(-c3nc4c([nH]3)CCCNC4=O)nc2s1`, the INHIBITION came to -54.3%.

In the case of `COc1cnc(C2(O)CCN(C(=O)c3cccnc3)CC2)c(OC)n1`, the INHIBITION is 60.8%.

As for `CCOC[C@H]1CC[C@H]2[C@H](CCN2S(=O)(=O)Cc2ccccc2)O1`, the INHIBITION was determined as 12.1%.

On to `O=C(O)c1cc(C=Cc2ccccc2)ncn1`, for which the INHIBITION is reported as -20.2%. The same measure for `Cc1c(S(=O)(=O)N2CCCCC2c2nnc(-c3cccs3)o2)cnn1C` (stereo unspecified): -11.28%; for `COc1ccc(N2CCN(C(=O)C(C)n3cc(Br)cn3)CC2)cc1` (stereo unspecified): 30%. With `CCC(NC(=O)C1CCN(S(C)(=O)=O)CC1)c1ccc(C)cc1` (stereo unspecified), the INHIBITION amounted to 33%.

On to `Cc1cc(C)n(C2CCCN(C(=O)c3cccc4c3OCO4)C2)n1` (stereo unspecified), for which the INHIBITION was determined as 23.7%. The same measure for `CC(OCC1CC1)C(=O)N1CCCN(Cc2nccn2C(C)C)CC1` (stereo unspecified): 46.2%; for `O=C(Cc1ccccc1F)NCCN1CCOCC1`: 68.4%; for `CC1(C)Cc2ccc(C(=O)NC3CCS(=O)(=O)C3)c(O)c2O1` (stereo unspecified): 36.8%. `CC(C)c1nn(C)cc1CNCc1cccc(N(C)C)c1`: the INHIBITION is listed as 12.4%. Consider `CN(C)C(=O)N1CCC[C@]2(C(=O)N(C)C)CN(c3ccccn3)C[C@@H]2C1`, for which the INHIBITION is -2.35%. Turning to `O=C(Cc1cccs1)NCc1ccnc(OC2CCOCC2)c1`, the INHIBITION is -32.8%. For the compound `COCC(=O)N1C[C@H]2CCC[C@@]2(COC)C1`, the INHIBITION was 85.2%. To `Cn1nc(C2CNCCO2)cc1CCOc1ccc(Cl)cc1` (stereo unspecified) belongs 16.5%; to `CC(C)NC(=O)[C@@H]1CC[C@@H]2[C@@H](CCN2Cc2ccc3ccccc3n2)O1`, 31.9%; to `Cc1noc(C)c1CCC(=O)N1CCCN(Cc2cccs2)CC1`, 52%. The same measure for `CCn1cc(-n2cc3nc(N4CCN(C)CC4)[nH]cc-3c2=O)cn1`: -5.53%. The same measure for `Cc1cc(C)c2c(c1)NC(=O)C2CC(=O)O` (stereo unspecified): 27.6%. As to `CN1CCC/C1=N\S(=O)(=O)c1ccc(NC(=O)c2cccs2)cc1`, the INHIBITION is listed as 23.4%. On to `CS(=O)(=O)CC(=O)NCC1OCCc2cn(CC3CC3)nc21` (stereo unspecified), for which the INHIBITION is 54.7%.

For the compound `Cn1ccnc1-c1nccn1-c1cccc(CN2CCCC2)c1`, the INHIBITION was found to be 39.9%.

As for `Cc1cccc(S(=O)(=O)N2C[C@@H]3C[C@H](C(=O)NC4CCC4)[C@H](C2)O3)c1`, the INHIBITION is 5.36%. To `Cc1noc(C)c1CN(C)c1nc(C2CCCC2)nc2c1cnn2C` belongs 20%. The same measure for `Cc1nn(-c2ccc(F)cc2)c2[nH]nc(N)c12`: 46.4%.

As for `COc1ccc2c(ccn2CC(=O)Nc2n[nH]c(CC(C)C)n2)c1`, the INHIBITION is listed as 16%. As to `c1ccc(CO[C@@H]2CN(Cc3nccs3)[C@@H]3COC[C@@H]32)nc1`, the INHIBITION came out at 59.3%. Regarding `Cc1csc2c(C3CCCN(C(=O)Cn4cncn4)C3)nc(C)n12` (stereo unspecified), the INHIBITION is 7.19%.

`CCOCc1nn(C)c2c1CN(CCO)CC2`: the INHIBITION is 27.6%. The same measure for `COc1nn(C)c2c1CCCN(C(=O)c1ccc(C)c(F)c1)C2`: -8.94%; for `Cc1cccc(C2(O)CCN(Cc3ccccc3N3CCCC3)CC2)c1`: 61%; for `O=C(c1cc[nH]n1)N1CCC(c2cc(Nc3ccccn3)n[nH]2)CC1`: -3.31%. The same measure for `O=C(C[S+]([O-])Cc1ccccc1F)N1CCc2sccc2C1` (stereo unspecified): -13.9%; for `O=C(CC1CC1)N1CCC2(CC1)CN(c1cccnc1)C(=O)CO2`: 30.3%. Take `COCCN1C(=O)[C@@H]2CC[C@H]1CN(C(=O)CCc1n[nH]c(C)c1C)C2`: the INHIBITION came out at 34.9%. The same measure for `CCOc1ccc2[nH]c(=O)c(CN3CCC(N4CCCC4)CC3)cc2c1`: -1.54%.

For the origin of these results see ChEMBL document CHEMBL4513216, “Probing the Open Global Health Chemical Diversity Library for Multistage-Active Starting Points for Next-Generation Antimalarials” (ACS Infect Dis, 2020).
